Compounds without any hit were thinned out: in the full panel of roughly 83,000, 20% have a hit.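 Results are percent growth after 48 hours of single-concentration exposure. 100 means growth as in untreated cells, lower positive values show inhibition; negative values down to -100 show cell death.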 The source made the active and inactive calls. How the source made its calls: active means growth percent below 10; inactive means the rest.
Experiments:
Test in all cases: NCI-60 one-dose screen, 48 h (100 = growth as untreated, 0 = no growth, -100 = all killed)
Settings in all cases: 10 µM unless noted
HCT-15 colon = tested on: HCT-15 colon
HT29 colon = tested on: HT29 colon
SNB-75 CNS = tested on: SNB-75 CNS
SNB-19 CNS = tested on: SNB-19 CNS
U251 CNS = tested on: U251 CNS
PC-3 prostate = tested on: PC-3 prostate
SK-MEL-5 melanoma = tested on: SK-MEL-5 melanoma
LOX IMVI melanoma = tested on: LOX IMVI melanoma
SK-MEL-28 melanoma = tested on: SK-MEL-28 melanoma
SN12C renal = tested on: SN12C renal
UO-31 renal = tested on: UO-31 renal
TK-10 renal = tested on: TK-10 renal
ACHN renal = tested on: ACHN renal
CAKI-1 renal = tested on: CAKI-1 renal
A498 renal = tested on: A498 renal
CCRF-CEM leukemia = tested on: CCRF-CEM leukemia
MOLT-4 leukemia = tested on: MOLT-4 leukemia
UACC-62 melanoma = tested on: UACC-62 melanoma
EKVX NSCLC = tested on: EKVX NSCLC
SK-MEL-2 melanoma = tested on: SK-MEL-2 melanoma

Measured: growth

c1ccc2c(Cc3csc4ccccc34)csc2c1
inactive: HCT-15 colon 76.1% | HT29 colon 76.2% | SNB-75 CNS 66.9% | SNB-19 CNS 90.4% | U251 CNS 81.9% | PC-3 prostate 85.2% | SK-MEL-5 melanoma 91% | LOX IMVI melanoma 84.3% | SK-MEL-28 melanoma 82.9% | SN12C renal 97.1% | UO-31 renal 47.5% | TK-10 renal 106% | ACHN renal 93.1% | CAKI-1 renal 81.2% | A498 renal 107% | CCRF-CEM leukemia 94.2% | MOLT-4 leukemia 87%

O=C(O)/C=C(\c1nc2ccc([N+](=O)[O-])cc2[nH]1)c1cc(Cl)ccc1O
inactive: HCT-15 colon 21.1% | HT29 colon 36.2% | SNB-75 CNS 50.4% | U251 CNS 16.9% | PC-3 prostate 14.1% | LOX IMVI melanoma 21% | SK-MEL-28 melanoma 20.8% | EKVX NSCLC 17.6% | SN12C renal 13.1% | UO-31 renal 17% | TK-10 renal 27.4% | ACHN renal 12.5%
active: SK-MEL-5 melanoma -28% | UACC-62 melanoma -3.61% | A498 renal 7.28% | CCRF-CEM leukemia 0.888% | MOLT-4 leukemia -4.02%

COc1ccc(Sc2[nH]c(C=O)c3ccccc23)cc1
active: SNB-75 CNS 6.71% | CCRF-CEM leukemia 0.79%
inactive: HCT-15 colon 63.1% | HT29 colon 19.4% | U251 CNS 76.6% | PC-3 prostate 45% | SK-MEL-5 melanoma 70.1% | UACC-62 melanoma 46.7% | LOX IMVI melanoma 70.3% | SK-MEL-28 melanoma 81.9% | SK-MEL-2 melanoma 69% | EKVX NSCLC 33.2% | SN12C renal 89% | UO-31 renal 57.7% | TK-10 renal 34.1% | ACHN renal 87.1% | A498 renal 33.1% | MOLT-4 leukemia 41.9%

COc1ccc(-c2n[nH]nc2-c2cc(OC)c3c(c2)OCO3)cc1
active: HCT-15 colon 6.08% | HT29 colon -9.19% | U251 CNS 1.06% | PC-3 prostate -7.05% | SK-MEL-5 melanoma -1.56% | LOX IMVI melanoma -4.34% | SK-MEL-2 melanoma 6.64% | CAKI-1 renal -2.7% | A498 renal -9.3% | CCRF-CEM leukemia -4.86% | MOLT-4 leukemia -15.3%
inactive: SNB-75 CNS 25.4% | UACC-62 melanoma 28% | SK-MEL-28 melanoma 46.3% | SN12C renal 23% | UO-31 renal 20.1% | TK-10 renal 47.7% | ACHN renal 29.6%

CCOc1c(C#N)c2c(N)ncnc2n1C1OC(CO)C(O)C1O (stereo unspecified)
inactive: HCT-15 colon 23.1% | HT29 colon 22.6% | SNB-75 CNS 62.4% | U251 CNS 35.4% | PC-3 prostate 16.2% | SK-MEL-5 melanoma 79% | UACC-62 melanoma 49.8% | LOX IMVI melanoma 18.9% | SK-MEL-28 melanoma 20.4% | EKVX NSCLC 58.4% | SN12C renal 39.2% | TK-10 renal 88.4% | ACHN renal 33.9%
active: UO-31 renal 6.4% | A498 renal -13% | CCRF-CEM leukemia -8.09%

CC(OC(=O)Nc1cccc(Cl)c1)C(=O)O (stereo unspecified)
inactive: HCT-15 colon 104% | HT29 colon 102% | SNB-75 CNS 84.6% | U251 CNS 102% | PC-3 prostate 93% | SK-MEL-5 melanoma 107% | UACC-62 melanoma 91.8% | LOX IMVI melanoma 96.9% | SK-MEL-28 melanoma 112% | EKVX NSCLC 103% | SN12C renal 92.7% | UO-31 renal 90.7% | TK-10 renal 102% | ACHN renal 97.4% | CCRF-CEM leukemia 101%

COC(=O)c1cc(Cl)cc([N+](=O)[O-])c1O
inactive: HCT-15 colon 109% | HT29 colon 110% | SNB-75 CNS 97.2% | U251 CNS 112% | PC-3 prostate 97.3% | SK-MEL-5 melanoma 106% | UACC-62 melanoma 110% | LOX IMVI melanoma 114% | SK-MEL-28 melanoma 120% | SK-MEL-2 melanoma 135% | EKVX NSCLC 88.8% | SN12C renal 108% | UO-31 renal 87.1% | TK-10 renal 118% | ACHN renal 106% | CAKI-1 renal 92.6% | A498 renal 89.5% | CCRF-CEM leukemia 25.6% | MOLT-4 leukemia 61.6%

CCN(CC)CCC(CNc1ccnc2cc(Cl)ccc12)c1ccc(O)cc1 (stereo unspecified)
inactive: HCT-15 colon 109% | HT29 colon 29.5% | SNB-75 CNS 85.7% | U251 CNS 81.3% | PC-3 prostate 61.1% | SK-MEL-5 melanoma 91.9% | UACC-62 melanoma 103% | LOX IMVI melanoma 50.4% | SK-MEL-28 melanoma 107% | SK-MEL-2 melanoma 119% | EKVX NSCLC 99.4% | SN12C renal 99.1% | UO-31 renal 77.4% | TK-10 renal 90.2% | ACHN renal 98.5% | A498 renal 37.7% | CCRF-CEM leukemia 46% | MOLT-4 leukemia 48.3%

CC1=C(C(=O)Nc2ccc(F)cc2)C(c2ccc(C)cc2)C2=C(CC(C)(C)CC2=O)N1 (stereo unspecified)
inactive: HCT-15 colon 94% | HT29 colon 100% | SNB-75 CNS 55.7% | U251 CNS 88.8% | PC-3 prostate 75.3% | SK-MEL-5 melanoma 94.1% | UACC-62 melanoma 86.4% | LOX IMVI melanoma 90% | SK-MEL-28 melanoma 97.1% | SK-MEL-2 melanoma 110% | SN12C renal 97% | UO-31 renal 63.2% | TK-10 renal 109% | ACHN renal 94.7% | CAKI-1 renal 69.6% | A498 renal 63.7% | CCRF-CEM leukemia 82.8% | MOLT-4 leukemia 85%
